The nature of test [1]: qHTS RealTime-Glo MT Cell Viability Assay in HEK293 cells - 16 hour (AID 1224872). Further: nearly all actives have a fitted effect of over 50% in size. Further: potency means the concentration at half of the fitted maximal effect. On activity change, negative = cytotoxicity: top concentration of the series differs between compounds. To be noted: RealTime-Glo luminescence; series mostly up to 76.8 µM. In outline:
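HEK293 cells seeded with NanoLuc/prosubstrate reagent, rested 5 h at 37 C, then dosed and kept at 37 C up to 40 h. Nonlytic real-time luminescence from viable cells read at 0, 8, 16, 24, 32 and 40 h.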
(In general: In qHTS, concentration-response curves come from the screen itself.)

Test [2] is described as follows: qHTS RealTime-Glo MT Cell Viability Assay in HepG2 cells - 8 hour (AID 1224873). Further: nearly all actives have a fitted effect of over 55% in size. Further: potency means the concentration at half of the fitted maximal effect. To be noted: RealTime-Glo luminescence; series mostly up to 76.8 µM. In outline:
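Real-time viability: cells seeded at 600 per well together with NanoLuc and cell-permeant prosubstrate, compounds added after 5 h incubation. Luminescence tracked at 0, 8, 16, 24, 32 and 40 h of exposure.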

Test [3] is described as follows: A CellTox Green Cytotoxicity Assay to monitor cytotoxicity in HEK293 cells - 24 hour (AID 1224875). Further: nearly all actives have a fitted effect of over 45% in size. Further: potency means the concentration at half of the fitted maximal effect. To be noted: CellTox Green fluorescence; series mostly up to 76.8 µM. The procedure, abridged: (§1)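 Homogeneous no-lysis format: HEK293 cell suspension mixed with CellTox Green reagent, seeded, incubated 5 h at 37 C/5% CO2, then dosed by pintool with compound in DMSO.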

Test [4] is described as follows: A CellTox Green Cytotoxicity Assay to monitor cytotoxicity in HepG2 cells - 16 hour (AID 1224876). Further: nearly all actives have a fitted effect of over 45% in size. Further: potency means the concentration at half of the fitted maximal effect. To be noted: CellTox Green fluorescence; series mostly up to 76.8 µM. The procedure, abridged:
(§2)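 Fluorescent DNA-binding dye, 600 HepG2 cells/well, 5 h preincubation then compound in DMSO; same plates read at 0–40 h, 37 C.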

Test [5] can be described thus: qHTS RealTime-Glo MT Cell Viability Assay in HepG2 cells - 32 hour (AID 1224877). Further: nearly all actives have a fitted effect of over 55% in size. Further: potency means the concentration at half of the fitted maximal effect. To be noted: RealTime-Glo luminescence; series mostly up to 76.8 µM. The procedure, abridged:
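HepG2 cells (600/well) were dispensed with RealTime-Glo reagents, incubated 5 h at 37 °C, then treated with compounds in DMSO for up to 40 h. Nonlytic NanoLuc luminescence reflecting viable cells was read at each stated time point.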

Test [6] in a line: A CellTox Green Cytotoxicity Assay to monitor cytotoxicity in HepG2 cells - 24 hour (AID 1224878). Further: nearly all actives have a fitted effect of over 45% in size. Further: potency means the concentration at half of the fitted maximal effect. The settings on record: CellTox Green fluorescence; series mostly up to 76.8 µM. The procedure, abridged:
as §2

Test [7] can be described thus: qHTS RealTime-Glo MT Cell Viability Assay in HEK293 cells - 0 hour (AID 1224880). Further: top concentration of the series differs between compounds; nearly all actives have a fitted effect of over 45% in size. The settings on record: RealTime-Glo luminescence; series mostly up to 76.8 µM. The procedure, abridged:
(§3)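 Measured as luminescence from the same continuously cultured HEK293 wells at successive time points (0, 8, 16, 24, 32, 40 h) after compound addition. Reagent present from seeding; dosing at 5 h; incubation 37 C.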

A short description of test [8]: A CellTox Green Cytotoxicity Assay to monitor cytotoxicity in HEK293 cells - 32 hour (AID 1224881). Further: nearly all actives have a fitted effect of over 40% in size. Further: potency means the concentration at half of the fitted maximal effect. To be noted: CellTox Green fluorescence; series mostly up to 76.8 µM. In outline: as §1
Test [9] is described as follows: qHTS RealTime-Glo MT Cell Viability Assay in HEK293 cells - 40 hour (AID 1224874). Further: nearly all actives have a fitted effect of over 50% in size. Further: potency means the concentration at half of the fitted maximal effect. The settings on record: RealTime-Glo luminescence; max response: hits give low values. The procedure, abridged: as §3
Test [10] is described as follows: A CellTox Green Cytotoxicity Assay to monitor cytotoxicity in HepG2 cells - 40 hour (AID 1224879). Further: nearly all actives have a fitted effect of over 40% in size. Further: potency means the concentration at half of the fitted maximal effect. To be noted: CellTox Green fluorescence; series mostly up to 76.8 µM. In outline:
as §2

Inconclusive results are not listed. A number with no mark means an inactive call. Activity calls are given as the source filed them. The call rests on the fitted dose curve; in most records, active means well fitted curve in the direction sought with a large enough effect in the repeat runs; inconclusive means weak or mixed curves; inactive means no such curve, though single readings can be large; an effect the other way counts as inactive or inconclusive.
On the % scale 0 is the no-effect control and ±100 the full control effect.

Regarding `O=C1NC(=O)[C@@H]2CC=CC[C@H]12`, the Potency result in test [1], in test [2], in [3], in [4], in test [5] and in test [6] was “inactive” in each case. In addition, the Potency result in [7] and in test [8] was “inactive” in each case.
Take `NC(=O)c1cccc([N+](=O)[O-])c1`: the Potency result in [1], in test [3], in test [4], in test [5], in test [6] and in test [10] was “inactive” throughout. In addition, the Potency result in test [7] was “inactive”. Besides, in [9], the max response was -0.169%.
Take `O=C(/C=C/c1ccccc1)OC/C=C/c1ccccc1`: the Potency entry in [1], in test [2], in test [4], in [5], in [6] and in [10] was “inactive” throughout. For the same compound, the Potency result in test [7] and in test [8] was “inactive” throughout. In addition, in test [9], the max response is -1.97%.
Turning to `CC(C)(C)CC(C)(C)c1ccc(Nc2ccc(C(C)(C)CC(C)(C)C)cc2)cc1`, the values for the activity change, negative = cytotoxicity in [1] and in test [7] were -0.589% [at 6.97 µM] and -8.12% [at 6.97 µM], respectively. Besides, the max response in test [9] is 9%. For the same compound, in [3], the activity change is 4.29% [at 6.97 µM, hits give high values]. Besides, the cytotoxicity increase in [4] was -0.431% [at 6.97 µM]; in test [10] it was 2.12% [at 6.97 µM]. Moreover, in [5], the activity change, negative = cytotoxic is 0.186% [at 6.97 µM]. Also, the cytotoxicity in test [6] was 4.45% [at 6.97 µM].
For the compound `Cc1c(C)c([N+](=O)[O-])c(C(C)(C)C)c([N+](=O)[O-])c1C`, the Potency result in [1], in test [3], in test [4], in [5], in test [6] and in test [10] was “inactive” in each case. The Potency result in test [7] and in test [8] was “inactive” each time. Further, the max response in [9] was -0.27%.
Regarding `O=[N+]([O-])c1ccc(O)cc1C(F)(F)F`, the Potency result in test [1], in test [2], in test [3], in [6] and in [7] was “inactive” throughout.
Consider `Cc1ccc(C(=O)O)cc1`, for which the Potency entry in test [1], in test [2], in test [3], in test [5], in test [7] and in test [8] was “inactive” throughout. For the same compound, in [9], the max response is 10%.
For `O=C(O)c1cc(O)c2ccccc2c1O`, the Potency in test [1] was 38.9 µM (active); in test [2], 17.4 µM (active); in test [9], 38.9 µM (active); in [4] it was 43.6 µM (active); in [5], 21.9 µM (active); in [6], 43.6 µM (active). The Potency in test [10] was 24.5 µM (active); in test [8] it was 21.9 µM (active).
For `Cl[Si](Cl)(c1ccccc1)c1ccccc1`, the Potency result in [1], in test [2], in test [5], in [6], in test [10] and in [7] was “inactive” in each case. Moreover, in test [9], the max response was -3.91%.
For the compound `CCC(COC(=O)CCS)(COC(=O)CCS)COC(=O)CCS`, the Potency entry in test [1], in test [2], in [3], in test [5], in test [6] and in [10] was “inactive” throughout. The Potency result in test [7] and in [8] was “inactive” throughout. Further, the max response in test [9] was 0.669%.
Take `CC(C)CCOC(=O)/C=C/c1ccccc1`: the Potency result in [1], in [2], in test [3], in test [5], in test [6] and in test [10] was “inactive” in each case. The Potency result in [7] and in [8] was “inactive” each time. Also, the max response in test [9] is -4.61%.
With `CC(=O)Oc1cc2c(s1)CCN(C(C(=O)C1CC1)c1ccccc1F)C2` (stereo unspecified), the Potency entry in test [1], in test [2], in test [3], in test [5], in [6] and in [10] was “inactive” in each case. Moreover, the Potency result in test [7] and in test [8] was “inactive” each time. The max response in test [9] was -4.77%.
Turning to `C=C(C)C(=O)OCCCCCCCCCC`, the Potency entry in [1], in test [2], in [4], in test [5], in test [6] and in test [10] was “inactive” in each case. Also, the Potency entry in test [7] is “inactive”. The max response in test [9] is 14.3%.
Turning to `CC/C=C\CCCCCO`, the Potency result in test [1], in [2], in [3], in test [5], in test [7] and in test [8] was “inactive” throughout. The max response in [9] was 9.87%.
Turning to `Cc1cc(C(C#N)c2ccc(Cl)cc2)c(Cl)cc1NC(=O)c1cc(I)cc(I)c1O` (stereo unspecified), the Potency result in test [1], in [2], in test [3], in test [4], in test [5] and in [6] was “inactive” each time. Moreover, the Potency entry in [10] and in [7] was “inactive” in each case.
Consider `COc1cccc(OC)c1C(=O)O`, for which the Potency result in test [1], in test [2], in [4], in test [5], in [6] and in [10] was “inactive” in each case. Also, the Potency result in test [7] is “inactive”. In addition, the max response in test [9] is 0.328%.
Consider `c1cnccn1`, for which the Potency result in test [1], in test [2], in test [3], in test [5], in test [6] and in [10] was “inactive” each time. Moreover, the Potency result in test [7] and in [8] was “inactive” throughout. The max response in [9] is 2.57%.
In the case of `CNc1ccc([N+](=O)[O-])cc1`, the Potency entry in [1], in test [3], in test [4], in test [5], in [6] and in test [10] was “inactive” in each case. In addition, in test [7], the Potency result is “inactive”. Further, in [9], the max response was -13.4%.
Consider `COc1c(C)c2c(c(O)c1C/C=C(\C)CCC(=O)OCCN1CCOCC1)C(=O)OC2`, for which the Potency result in test [1], in test [3], in test [4], in [5], in [6] and in test [10] was “inactive” throughout. Moreover, in [7], the Potency entry is “inactive”.
With `OC1CCCc2ccccc21` (stereo unspecified), the Potency entry in [1], in test [3], in test [5], in test [6], in test [10] and in [7] was “inactive” in each case. In addition, in test [8], the Potency result is “inactive”. Also, the max response in [9] was -0.638%.
`CCN(CC)C(=O)c1cc(S(=O)(=O)Cc2ccccc2)c(N2CCC(c3ccccc3)CC2)cc1N(CC)CCN(C)C`: the Potency in [1] is 15.3 µM (active); in test [9], 7.67 µM (active); in test [3], 19.3 µM (active); in test [5], 17.2 µM (active); in test [6], 17.2 µM (active); in test [10] it was 13.6 µM (active). In test [7], the Potency entry was “inactive”.
On to `CCOC(=O)Cn1cccc1-c1nc(-c2ccc(OC)cc2)c(-c2ccc(OC)cc2)s1`, for which the Potency result in test [1], in [3], in [4], in test [6], in test [10] and in test [7] was “inactive” each time. Further, in test [8], the Potency entry was “inactive”. Besides, the max response in test [9] is -5.42%.
In the case of `O=C1CCc2ccc(OCCCCN3CCN(c4cccc(Cl)c4Cl)CC3)cc2N1`, the Potency in [1] was 10.7 µM (active); in test [9] it was 9.52 µM (active); in [10], 26.8 µM (active). In addition, the Potency entry in test [3], in test [4], in [7] and in [8] was “inactive” each time.

The record behind these values is PubChem BioAssay (Tox21).
